Measurements from PubChem BioAssay (EPA / NIEHS).
Results filed as inconclusive are left out. Some compounds were tested as several samples or in several runs, with calls that do not always agree. The source made the active and inactive calls. The calls were made as follows, unless noted: active = hit-call score of the fitted dose curve at least 0.9, where 1 is the maximum; inactive = score below 0.9.

Legend:
[1] = read-out: Monokine induced gamma interferon (MIG), CXCL9 (gene 4283); assay: BSK_3C_MIG: BioMAP Diversity Plus: 3C Assay for Monokine induced gamma interferon (MIG) Biomarker Activity (AID 2283021); settings: primary human endothelial cells (HUVEC); actives raise or lower the signal;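 as to AC50: MIG protein level measured by immunoassay in the treated endothelial cultures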
Method in brief: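 Endothelial primary cells (human umbilical vein) are dosed with test chemical in the 3C system. MIG levels are measured by ELISA at 24 h and fitted in both directions relative to DMSO.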

[2] = molecular target: human Vitamin D Receptor (VDR), VDR (gene 7421) (UniProt P11473); assay: ATG_VDR_TRANS: Attagene TRANS-FACTORIAL HepG2 Assay for human Vitamin D Receptor (VDR) (AID 2283022; active = hit-call score of the fitted dose curve at least 0.9, where 1 is the maximum)
Chain of human Vitamin D Receptor (VDR), VDR (gene 7421) (P11473 whole entry, looked up, the tested form may be a part): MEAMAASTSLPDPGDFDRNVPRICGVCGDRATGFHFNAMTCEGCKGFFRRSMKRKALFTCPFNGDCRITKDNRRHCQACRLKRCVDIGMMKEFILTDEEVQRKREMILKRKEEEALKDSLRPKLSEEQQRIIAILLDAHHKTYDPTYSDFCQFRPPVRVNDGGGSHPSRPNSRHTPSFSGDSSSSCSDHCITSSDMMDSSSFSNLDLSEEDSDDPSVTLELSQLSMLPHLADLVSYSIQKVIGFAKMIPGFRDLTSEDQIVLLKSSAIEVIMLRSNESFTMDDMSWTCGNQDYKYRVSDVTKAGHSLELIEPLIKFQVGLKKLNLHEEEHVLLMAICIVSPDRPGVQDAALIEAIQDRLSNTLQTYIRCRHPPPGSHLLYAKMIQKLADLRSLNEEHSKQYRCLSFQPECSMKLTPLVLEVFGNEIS
Method in brief: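 Steps: transfect HepG2 with GAL4-UAS-driven reporter constructs; dose compounds 24 h; isolate RNA, reverse-transcribe, PCR-amplify with 6-FAM-labelled primer extension and HpaI digestion; quantify fragments by capillary electrophoresis relative to DMSO.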

[3] = BSK_3C_SRB: Viability Assessment in the BioMAP Diversity Plus: 3C Assay (AID 2283023); settings: primary human endothelial cells (HUVEC);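 also: fitted both ways against DMSO so a hit may be signal rise or drop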
Method in brief: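 Absorbance at 560 nm of sulforhodamine B-stained (0.1%) total protein served as a cytotoxicity readout in human umbilical vein endothelial cells, 24 h after chemical treatment. Signal was fitted bidirectionally relative to DMSO.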

[4] = BSK_3C_Vis: BioMAP Diversity Plus: 3C Assay for Morphology Visualization (AID 2283025); settings: primary human endothelial cells (HUVEC);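 also: fitted both ways so gain or loss versus DMSO counts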
Method in brief: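 Morphology read by light microscopy serves as a background control for the multiplexed 3C assay in human umbilical vein endothelial cells, taken 24 h after dosing, with DMSO as the negative control and bidirectional curve fitting.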

[5] = read-out: Pselectin, SELP (gene 6403); assay: BSK_4H_Pselectin: BioMAP Diversity Plus: 4H Assay for Pselectin Biomarker Activity (AID 2283026); settings: primary human endothelial cells (HUVEC); actives raise or lower the signal
Method in brief: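 Endothelial primary cells (human umbilical vein) are dosed, incubated 24 h, and assayed for surface P-selectin by ELISA; responses in either direction are fitted relative to the DMSO negative control.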

[6] = BSK_4H_SRB: Viability Assessment in the BioMAP Diversity Plus: 4H Assay (AID 2283027); settings: primary human endothelial cells (HUVEC);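 also: cells exposed to compound for 24 h before staining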;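 as to AC50: curves fitted both ways versus DMSO so AC50 may be loss or gain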
Method in brief: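 HUVEC, 24 h post-dose; 10% TCA fix, 0.1% SRB stain, A560 nm. Total protein = overt cytotoxicity, parallel to biomarker read. Bidirectional fit vs DMSO baseline.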

[7] = BSK_BE3C_SRB: Viability Assessment in the BioMAP Diversity Plus: BE3C Assay (AID 2283028); settings: primary human bronchial epithelial cells;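 as to AC50: fitted both ways so AC50 may mark signal gain or loss versus DMSO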
Method in brief: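 Cells (human bronchial epithelial, primary) are treated with chemicals, and after 24 h the parallel cultures are fixed in 10% TCA. These are then stained with 0.1% SRB and read at 560 nm. Gain or loss of signal is fitted relative to DMSO.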

[8] = read-out: Thrombomodulin, THBD (gene 7056); assay: BSK_3C_Thrombomodulin: BioMAP Diversity Plus: 3C Assay for Thrombomodulin Biomarker Activity (AID 2283029); settings: primary human endothelial cells (HUVEC); actives raise or lower the signal
Method in brief: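 Endothelial cells from umbilical vein are dosed with test chemical and incubated 24 h. Thrombomodulin is then quantified by ELISA, with DMSO serving as negative control and activity baseline.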

[9] = read-out: Urokinase-type plasminogen activator receptor (uPAR), PLAUR (gene 5329); assay: BSK_4H_uPAR: BioMAP Diversity Plus: 4H Assay for Urokinase-type plasminogen activator receptor (uPAR) Biomarker Activity (AID 2283030); settings: primary human endothelial cells (HUVEC); actives raise or lower the signal
Method in brief: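 Cell-surface uPAR ELISA signal, measured 24 h after dosing human umbilical vein endothelial cells, was analyzed with bidirectional fitting relative to DMSO. Parallel SRB staining of total protein tracked overt cytotoxicity.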

[10] = read-out: Vascular endothelial growth factor receptor 2 (Homo sapiens) (UniProt P35968); assay: BSK_4H_VEGFRII: BioMAP Diversity Plus: 4H Assay for Vascular endothelial growth factor receptor 2 (VEGFR2) Biomarker Activity (AID 2283031); settings: primary human endothelial cells (HUVEC); actives raise or lower the signal;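 as to AC50: cell-surface VEGFR2 protein level quantified by ELISA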
Method in brief: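 ELISA read-out of VEGFRII in primary human umbilical vein endothelium, taken 24 h after chemical treatment. Responses are expressed relative to DMSO, with bidirectional fitting.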

[11] = read-out: Human Leukocyte Antigen - DR isotype (HLADR), HLA-DRA (gene 3122); assay: BSK_BE3C_HLADR: BioMAP Diversity Plus: BE3C Assay for Human Leukocyte Antigen - DR isotype (HLADR) Biomarker Activity (AID 2283032); settings: primary human bronchial epithelial cells; actives raise or lower the signal
Method in brief: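 Chemicals are dosed onto BE3C bronchial epithelial cultures of human origin and left 24 h. HLA-DR is then measured by ELISA, and the endpoint is fitted in both directions using DMSO as the activity baseline.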

[12] = read-out: Vascular cell adhesion molecule 1 (VCAM1), VCAM1 (gene 7412); assay: BSK_4H_VCAM1: BioMAP Diversity Plus: 4H Assay for Vascular cell adhesion molecule 1 (VCAM1) Biomarker Activity (AID 2283033); settings: primary human endothelial cells (HUVEC); actives raise or lower the signal
Method in brief: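 Chemicals are added to primary human umbilical vein endothelial cells. After 24 h, VCAM-1 levels are measured by ELISA. Values come from bidirectional fitting referenced to DMSO.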

[13] = read-out: Interferon-gamma inducible Protein 10 (IP10), CXCL10 (gene 3627); assay: BSK_BE3C_IP10: BioMAP Diversity Plus: BE3C Assay for Interferon-gamma inducible Protein 10 (IP10) Biomarker Activity (AID 2283034); settings: primary human bronchial epithelial cells; actives raise or lower the signal
Method in brief: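 IP-10 quantified by ELISA serves as the endpoint. Cells: primary human bronchial epithelium, read 24 h after compound addition. Activity is derived by bidirectional fitting with DMSO as negative control.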

[14] = read-out: Monokine induced gamma interferon (MIG), CXCL9 (gene 4283); assay: BSK_BE3C_MIG: BioMAP Diversity Plus: BE3C Assay for Monokine induced gamma interferon (MIG) Biomarker Activity (AID 2283035); settings: primary human bronchial epithelial cells; actives raise or lower the signal
Method in brief: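 Dose cells (human primary bronchial epithelial), incubate 24 h, quantify MIG by ELISA, then fit concentration–response in both directions relative to DMSO control.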

[15] = read-out: Transforming growth factor beta 1 (TGFb1), TGFB1 (gene 7040); assay: BSK_BE3C_TGFb1: BioMAP Diversity Plus: BE3C Assay for Transforming growth factor beta 1 (TGFb1) Biomarker Activity (AID 2283036); settings: primary human bronchial epithelial cells; actives raise or lower the signal
Method in brief: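 Bronchial epithelial primary cells are treated with test chemical, then TGF-b1 is quantified by ELISA after 24 hours. Values derive from bidirectional fitting against DMSO, with cytotoxicity checked by SRB staining in parallel cultures.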

[16] = read-out: Plasminogen activator inhibitor-1 (PAI1), SERPINE1 (gene 5054); assay: BSK_BE3C_PAI1: BioMAP Diversity Plus: BE3C Assay for Plasminogen activator inhibitor-1 (PAI1) Biomarker Activity (AID 2283037); settings: primary human bronchial epithelial cells; actives raise or lower the signal
Method in brief: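 Values derive from bidirectional fitting against DMSO baseline of PAI-1 levels, measured by ELISA in human bronchial epithelial cells 24 h after compound addition.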

[17] = read-out: urokinase plasminogen activator (uPA), PLAU (gene 5328); assay: BSK_BE3C_uPA: BioMAP Diversity Plus: BE3C Assay for urokinase plasminogen activator (uPA) Biomarker Activity (AID 2283038); settings: primary human bronchial epithelial cells; actives raise or lower the signal
Method in brief: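 Bronchial epithelial cells (human, primary); chemical 24 h; uPA by ELISA; bidirectional fit vs DMSO. SRB (0.1%, after 10% TCA fixation, 560 nm) in parallel cultures for cytotoxicity.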

[18] = read-out: Urokinase-type plasminogen activator receptor (uPAR), PLAUR (gene 5329); assay: BSK_BE3C_uPAR: BioMAP Diversity Plus: BE3C Assay for Urokinase-type plasminogen activator receptor (uPAR) Biomarker Activity (AID 2283039); settings: primary human bronchial epithelial cells; actives raise or lower the signal
Method in brief: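 Steps: dose human primary bronchial epithelial cells, incubate 24 h, measure uPAR by ELISA, then fit gain- or loss-of-signal response bidirectionally relative to DMSO.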

[19] = read-out: Interleukin-6 (IL6), IL6 (gene 3569); assay: BSK_CASM3C_IL6: BioMAP Diversity Plus: CASM3C Assay for Interleukin-6 (IL6) Biomarker Activity for (AID 2283040); settings: primary human coronary artery smooth muscle cells; actives raise or lower the signal
[20] = read-out: Matrix Metallopeptidase 1 (MMP1), MMP1 (gene 4312); assay: BSK_BE3C_MMP1: BioMAP Diversity Plus: BE3C Assay for Matrix Metallopeptidase 1 (MMP1) Biomarker Activity (AID 2283024); settings: primary human bronchial epithelial cells; actives raise or lower the signal
Method in brief: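 MMP1 signal, measured by ELISA after a 24 h chemical exposure of human primary bronchial epithelial cells, is analysed with bidirectional fitting using DMSO as negative control.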

Measured: AC50

O=C(NO)c1ccccc1
not listed: [20]
inactive: all other assays above

Cc1cccc2c1ccc1ccccc12
not listed: [20]
inactive: all other assays above

CN(C)c1ccc(C(=C2C=CC(=[N+](C)C)C=C2)c2ccccc2)cc1
active: [1] 356 nM | [3] 55 nM | [4] 9.48 nM | [5] 13.8 nM | [6] 52.7 nM | [7] 2720 nM | [9] 5.49 nM | [10] 24.9 nM | [11] 16.2 nM | [12] 16 nM | [13] 202 nM | [17] 958 nM | [18] 186 nM | [19] 103 nM
inactive: [2] | [8] | [15] | [16]

CCOC(=O)CN[C@@H](C(=O)N1CC[C@H]1C(=O)NCc1ccc(/C(N)=N/O)cc1)C1CCCCC1
not listed: [14] | [20]
inactive: all other assays above

CN(Cc1cnc2nc(N)nc(N)c2n1)c1ccc(C(=O)N[C@@H](CCC(=O)O)C(=O)O)cc1
inactive: [1] | [3] | [20] | [4] | [5] | [6] | [7] | [8] | [9] | [10] | [11] | [12] | [13] | [14] | [15] | [16] | [17] | [18] | [19]
active: [16] 2710 nM

Clc1ccc(Nc2nnc(Cc3ccncc3)c3ccccc23)cc1
active: [16] 3840 nM | [17] 5600 nM
not listed: [3] | [13] | [14] | [20]
inactive: all other assays above

CCCCCCCCCCCCCCCCCC[N+](C)(C)Cc1ccccc1
active: [1] 5260 nM | [3] 299 nM | [4] 425 nM | [5] 975 nM | [6] 2630 nM | [9] 590 nM | [11] 2050 nM | [12] 2800 nM | [13] 4270 nM | [14] 5770 nM | [17] 10000 nM | [19] 4870 nM
inactive: [2] | [7] | [8] | [10] | [15] | [16] | [18]

O=C(O)CCC(F)(F)C(F)(F)C(F)(F)C(F)(F)C(F)(F)F
not listed: [4] | [14] | [15]
inactive: all other assays above

COc1cc(OC)nc(NC(=O)NS(=O)(=O)Nc2ccccc2C(=O)N(C)C)n1
not listed: [2] | [14]
inactive: all other assays above

O=P(O)(O)CCC(F)(F)C(F)(F)C(F)(F)C(F)(F)C(F)(F)C(F)(F)C(F)(F)C(F)(F)F
active: [3] 47000 nM | [6] 42700 nM
inactive: [1] | [2] | [3] | [5] | [6] | [7] | [8] | [9] | [10] | [11] | [12] | [13] | [16] | [17] | [18] | [19]

O=C1c2ccc(O)c(O)c2C(=O)c2c(O)ccc(O)c21
inactive: all assays above

Cc1[nH]nc2c1N=C(c1ccccc1Cl)c1cc([N+](=O)[O-])ccc1N2
active: [3] 750 nM | [4] 645 nM | [5] 639 nM | [6] 733 nM | [7] 20300 nM | [9] 666 nM | [10] 2430 nM | [11] 10300 nM | [12] 2560 nM | [13] 12200 nM | [15] 21600 nM | [16] 1620 nM
inactive: [1] | [2] | [20] | [8] | [17] | [18] | [19]
